# Bioassay records from PubChem BioAssay.
# The list is not random: actives were taken first. Their share in the collection is about 3.2%.
# FMDV antiviral = antivirals against foot and mouth disease virus; FMDV antiviral cell-based qHTS; Potency, µM (series often up to 57.9 µM), for inactives: at the top dose activity change, negative = inhibition, usual class: inhibitors; hit rate 1.2% among 410,000; AID 1159524; calls by dose curve; tested in HEK293T cells; also: read-out not given here; nearly all actives have a fitted effect of over 45% in size
# Vaccinia Venus = vaccinia inhibition (Venus reporter); Vaccinia virus Venus reporter expression, fluorescence; Potency, µM (highest dose often 36.5 µM), without a hit: top-dose activity change, negative = inhibition, usual class: inhibitors; hit rate 0.46% among 330,000; AID 720580; calls by dose curve; tested in A549 cells; also: nearly all actives have a fitted effect of over 30% in size
# Lassa entry inh = Lassa virus entry inhibition. Lassa virus pseudotype entry inhibition, cell reporter. Potency, µM (doses to about 37.9 µM), without a hit: at the top dose activity change, negative = inhibition, hits mostly inhibitors. hit rate 1.2% among 300,000. AID 540256; calls by dose curve; tested in HEK293 cells; also: nearly all actives have a fitted effect of over 50% in size
# Marburg entry inh = blocks Marburg virus binding to or entry into cells; hit rate 1.8% among 300,000; Marburg virus pseudotyped entry inhibition, cell reporter; AID 540276; Potency, µM (highest dose often 37.8 µM), inactives show at the top dose activity change, negative = inhibition, most hits filed as inhibitors; calls by dose curve; tested in HEK293 cells
# Vaccinia mCherry = inhibitors of vaccinia virus infection (mCherry reporter signal); Potency, µM (series often up to 36.5 µM), for inactives: top-dose activity change, negative = inhibition, actives largely listed as inhibitors; Vaccinia virus mCherry reporter infection, fluorescence; AID 720579; hit rate 0.63% among 310,000; calls by dose curve; tested in A549 cells; also: nearly all actives have a fitted effect of over 35% in size
# The depositor's hits bear a star; i = inactive; ? = inconclusive; . = no result given; ! = not active in a repeat; [ ] = remark or other dose. % is scaled to controls: 0 for no effect and ±100 for the full control effect; potency is read from the fitted curve at half-maximal effect.
SMILES,FMDV antiviral,Vaccinia Venus,Lassa entry inh,Marburg entry inh,Vaccinia mCherry
CCC1CCCCN1Cc1nc2c(c(=O)n(C)c(=O)n2C)n1Cc1c(F)cccc1Cl (stereo not given),.,-10%,.,.,6%
O=C1NC[C@@H](CCCCN2CCN(CCC3CCCCC3)C(=O)C2=O)N(CCC2CCCCC2)C1=O,44%,8%,.,.,i
CCc1ccc(N(C(=O)c2snc(C(N)=O)c2N)C(C(=O)NC2CCCC2)c2ccco2)cc1 (stereo not given),5%,-16%,?,7.9µM*,-18%
COc1ccc([C@H](CC(=O)N2CCOCC2)C(C)C)cc1,.,.,.,-1%,.
O=c1c2c(nc3c(-c4cccc5ccccc45)c[nH]n13)CCC2,-14%,-20%,3%,-6%,0%
Cc1cccc(-n2c3nc(=O)[nH]c(=O)c-3cc3cc([N+](=O)[O-])ccc32)c1,35µM*,?,?,?,?
Cc1nc([N+](=O)[O-])c(Br)n1Cc1ccc(Cl)c(Cl)c1,18µM*,.,.,.,.
Cc1cc(NC(=O)CSc2nc3ccccc3c(=O)n2C(C)c2ccccc2)no1 (stereo not given),-24%,-23%,2.5µM*,3.2µM*,.
NC(=O)CC(NC(=O)Cc1ccc(Br)cc1)c1ccc(NCc2ccc(F)c(F)c2)c([N+](=O)[O-])c1 (stereo not given),-24%,?,.,.,18µM*
COc1ccc(COC(=O)NNC(=O)c2ccc(OC)cc2)cc1,14%,-6%,1.3µM*,7%,-4%
COC(=O)Cn1cc([N+](=O)[O-])nc1C,10%,.,2%,4%,.
CCC[C@H]1CN(Cc2cccnc2)C(=O)[C@H]1CC(=O)Nc1ccc(Br)cc1,.,.,6%[46.1 µM],.,.
CCCN1C(=O)C2=NC(C3CCCC3)=NC2N(CCC)C1=O (stereo not given),.,.,.,14%,.
CCC1CN(CC(=O)NCc2cc(C)n(C)n2)Cc2cc(OC)ccc2O1 (stereo not given),12%,-3%,.,.,-11%
Cc1cc2nc(-c3ccc(SCc4ccc(C(=O)O)cc4)nc3)[nH]c2cc1C,50%,-8%,?,5.6µM*,-15%
CCOC(=O)c1nnn(-c2nonc2-n2cccc2)c1CCl,14µM*,-2%,-17%,-8%,.
COc1ccccc1C(=O)COC(=O)c1cc([N+](=O)[O-])ccc1N1CCOCC1,7%,-8%,-10%,?,i
COCC1CCCN(Cc2cn(Cc3ccccc3)nc2-c2cc3ccccc3o2)C1 (stereo not given),-13%,-25%,?,2.5µM*,-21%
COc1ccc(CCN(C)CC(O)COc2c(C)ccc(C)c2C)cc1OC (stereo not given),-27%,.,.,.,.
Oc1cccc(-c2nnc(-c3cccc(O)c3)nn2)c1,8.9µM*,-4%,?,?,-19%
CCCN(Cc1ccccc1)C(=O)Nc1ccc2c(c1)nnn2C,.,4%,2.6µM*,?,-6%
CCC(=O)NC(c1cccs1)c1ccc2cccnc2c1O (stereo not given),4%,?,.,.,?
Cc1ccc(NC(=O)CSc2nc3ccccc3c(=O)n2CCCC(=O)N2CCCC2)cc1,-16%,.,?,8.2µM*,.
COc1ccc2nc(Cl)cc(Cl)c2c1,17%,-5%,1%[46.1 µM],9%[46.1 µM],-11%
Cc1cc(C2=NNC(=NC3CC3)SC2)c(C)n1-c1ccccc1F,0.01µM*,.,0.13µM*,0.13µM*,.
SMILES,FMDV antiviral,Vaccinia Venus,Lassa entry inh,Marburg entry inh,Vaccinia mCherry
COc1cc(NC(=O)c2cccs2)c(C(=O)OCC(=O)c2cc(C)n(-c3ccccc3)c2C)cc1OC,4µM*,-2%,?,3.5µM*,-17%
C=CCn1cc(C(=O)NCc2ccc3c(c2)OCO3)c(=O)c2cc(S(=O)(=O)N(CC)CC)ccc21,-15%,-22%,0.71µM*,?,-24%
CC(=O)Nc1ccc(NC(=O)COC(=O)C2(c3ccc(Cl)cc3)CCCC2)cc1,28µM*,-26%,?,13µM*,i
CCC[C@H](CN[C@@H](CNC)[C@H](C)O)NCCc1ccc(OC)cc1,22%,-16%,.,.,i
Cc1ccc(/C=N/NC(=O)c2cc(-c3ccncc3)nc3ccccc23)o1,-16%,-22%,-8%[46.1 µM],?,?
Cc1ccc(C(Nc2ccccn2)c2ccc3cccnc3c2O)cc1 (stereo not given),-9%,?,?,?,11µM*
